Bioassay records from PubChem.
A selection: hits, their analogues and other compounds. The true share with any hit is near 1.2%.
KinaseGlo FLuc – Counterscreen for Luciferase (Kinase-Glo TM) Inhibition; Luciferin 4-monooxygenase (Photuris pensylvanica), Q27757; Kinase-Glo luciferase, ATP luminescence, 8 min; 0.28% of 200,000 active; Potency, µM (series often up to 38.3 µM), for inactives: at the highest dose activity change, negative = inhibition, most hits filed as inhibitors; active = well fitted inhibition curve with a large enough effect; inconclusive = small, poorly fitted or top-dose-only effect; note: potency is the fitted concentration of half-maximal effect; nearly all actives have a fitted effect of over 60% in size
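Compounds were added to a substrate mix at pH 7.2 (50 mM imidazole, 10 uM ATP, within the enzyme's linear range), followed by Kinase-Glo detection reagent; luminescence was measured after 8 minutes at ambient temperature.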
KCNH2 WT inh – qHTS for Inhibitors of KCHN2 3.1: Wildtype qHTS; Voltage-gated inwardly rectifying potassium channel KCNH2 (Homo sapiens), Q12809; U2OS, BacMam KCNH2, thallium flux FluxOr; stronger effect = lower value; activity change, % at 1.84 µM; 0.37% of 340,000 active;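 active = maximum activity change below -70%; inconclusive = maximum activity change between -70% and -50%; inactive = maximum activity change above -50%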
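U2OS cells transduced with wild-type KCNH2 virus are loaded with FluxOr dye for 45 min, and thallium flux is measured in kinetic reads before and after stimulation buffer. Rate constants are normalized to DMSO controls.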
KCNH2 3.1 inh – qHTS for Inhibitors of KCHN2 3.1: Mutant qHTS. AID 720553, 2013. activity change, % (tested at about 1.8 µM). Potassium voltage-gated channel subfamily H member 2, brain isoform KCNH2 3.1 (human). U2OS KCNH2 3.1, thallium flux FluxOr; stronger effect = lower value. 0.95% of 340,000 active;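 active = maximum activity change below -70%; inconclusive = maximum activity change from -70% to -50%; inactive = maximum activity change above -50%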;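 note: thallium influx rate constant from kinetic fluorescence after stimulation buffer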
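We transduce U2OS cells with the mutant 3.1 virus, culture them overnight, load FluxOr with Red40 quencher for 45 min, then add stimulation buffer and read kinetically for 2 min to derive a normalized rate constant.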
Active calls of the source: *; [ ] = another dose, or the depositor's remark. % is set by controls: 0 for no effect and ±100 for the full control effect.

`CC(C)(C)OC(=O)n1cc(/C=N/NC(=O)c2ccco2)c2ccccc21` gave KCNH2 WT inh -8 and KCNH2 3.1 inh -9.
`COc1ccc(S(=O)(=O)Nc2c(O)ccc3ccccc23)cc1OC` gave KCNH2 WT inh 1 and KCNH2 3.1 inh 17.
For CN1CCN(c2ccc(NC(=O)c3sc4ccccc4c3Cl)cc2)CC1 the results were KinaseGlo FLuc 1%, KCNH2 WT inh -38 and KCNH2 3.1 inh -74*.
For COCCN(C(=O)CCCc1nc2ccccc2s1)c1c(N)n(CC(C)C)c(=O)[nH]c1=O the results were KCNH2 WT inh -1 and KCNH2 3.1 inh 18.
For COc1ccccc1C(=O)Nc1ccnn1C1CCN(Cc2ccn[nH]2)CC1 the results were KCNH2 WT inh 6.
Screening O=C(CCNC(=O)C1CCN(S(=O)(=O)c2ccc(F)cc2)CC1)NCc1ccc(F)cc1 returned KCNH2 WT inh -3 and KCNH2 3.1 inh -9.
`CCCn1c(-c2ccc(F)cc2)nc2c(N3CCN(Cc4nc(OC)cc(OC)n4)CC3)nc(C)nc21` gave KinaseGlo FLuc 4%.
`CCC(C)N(C)Cc1cccc(C2(O)CCN(S(=O)(=O)c3ccc(F)c(C)c3)CC2)c1` (configuration not stated) gave KinaseGlo FLuc 0%, KCNH2 WT inh -43 and KCNH2 3.1 inh -100*.
Oc1ccc2ccccc2c1CN1CCN(C/C=C/c2ccccc2)CC1 was read as KCNH2 WT inh 33 and KCNH2 3.1 inh -80*.
Screening CCOc1ccc(N=C2NC(=O)S/C2=C\c2ccc(N(C)C)cc2)cc1 returned KinaseGlo FLuc -3%, KCNH2 WT inh -5 and KCNH2 3.1 inh -7.
Screening COc1cc2c(cc1OC)C(C)N(CCN1C(=O)c3ccccc3C1=O)CC2 (configuration not stated) returned KCNH2 WT inh 2 and KCNH2 3.1 inh 3.
`C=CCOc1ccc(CN(C)C(=O)c2ccc(CNS(=O)(=O)c3ccc(C)c(C)c3)cc2)cc1` gave KCNH2 WT inh 3 and KCNH2 3.1 inh 13.
O=C(NCCc1ccccc1F)c1cc(COc2ccc(F)cc2F)on1 was read as KCNH2 WT inh 3 and KCNH2 3.1 inh inconclusive.
For CCOC(=O)C1(CCCc2ccccc2)CCN(CCCn2cccn2)CC1 the results were KCNH2 WT inh -131* and KCNH2 3.1 inh -111*.
Screening CC(C)=C(NC(=O)c1ccccc1)C(=O)NCc1ccccc1 returned KinaseGlo FLuc 0%, KCNH2 WT inh -8 and KCNH2 3.1 inh -118*.
For CC(=O)c1cc(C)ccc1OC(=O)CN1C(=O)c2ccccc2C1=O the results were KCNH2 WT inh -10 and KCNH2 3.1 inh 0.
For Cc1cc(C)c2nc(N(CCCN(C)C)C(=O)c3ccc4c(c3)OCCO4)sc2c1 the results were KCNH2 WT inh -8 and KCNH2 3.1 inh -86*.
`COc1ccccc1NC(=O)CN(C)S(=O)(=O)c1cccc2cccnc12` gave KCNH2 WT inh 3 and KCNH2 3.1 inh -5.
For Cn1cc(CN2CCC(C(=O)Nc3cccc(-c4cccc(F)c4)c3)CC2)cn1 the results were KCNH2 WT inh 21 and KCNH2 3.1 inh -36.
Cc1ccc2nc(C)/c(=N\O)c(C)nc2c1 was read as KinaseGlo FLuc -6%, KCNH2 WT inh 1 and KCNH2 3.1 inh -3.
For CCN(CC)Cc1c(C(=O)N/N=C/c2cccnc2)nnn1-c1nonc1N the results were KCNH2 WT inh -4 and KCNH2 3.1 inh 23.
Screening CC[C@@H](C)C(NC(=O)OC(C)(C)C)c1cn([C@@H](CCCCNC(=O)OC(C)(C)C)C(=O)N2CCN(C(=O)OC(C)(C)C)CC2)nn1 (some centres not stated) returned KCNH2 WT inh -291* and KCNH2 3.1 inh -5.
`O=[N+]([O-])c1cccc(/C=C2\CCc3cnn(C4CCS(=O)(=O)C4)c32)c1` (configuration not stated) gave KCNH2 WT inh 12 and KCNH2 3.1 inh 3.
Screening CCOC(=O)C1C(=O)CC(C)(O)C(C(=O)OCC)C1/C=C/c1ccccc1 (configuration not stated) returned KinaseGlo FLuc -8%, KCNH2 WT inh -1 and KCNH2 3.1 inh -106*.
For COc1ccc(C(=O)OCC(=O)N(C)C2CCS(=O)(=O)C2)cc1Br (configuration not stated) the results were KCNH2 WT inh -2 and KCNH2 3.1 inh 3.
Screening O=C(CN1C(=O)NC2(CCCC2)C1=O)Nc1ccc(F)c([N+](=O)[O-])c1 returned KCNH2 WT inh 12 and KCNH2 3.1 inh -10.
Screening COc1ccc(NC(=O)C(C)N2C(=O)c3ccccc3C2=O)c(OC)c1 (configuration not stated) returned KCNH2 WT inh -5 and KCNH2 3.1 inh -10.
For COc1ccc(C2NC(=S)NC(C)=C2C(=O)c2ccccc2)cc1OC (configuration not stated) the results were KinaseGlo FLuc -2%, KCNH2 WT inh 1 and KCNH2 3.1 inh 3.
`COc1ccc(-c2sc3ccc(N4CCOCC4)cc3c2-c2ccc(OC)c(F)c2)cc1` gave KCNH2 WT inh -13 and KCNH2 3.1 inh -87*.
`Clc1ccc(Cl)c(OCCCCN2CCCCC2)c1` gave KCNH2 WT inh -137* and KCNH2 3.1 inh -158*.
For CCN(CC)C(=O)COC(=O)C1=NN(c2cc(C)ccc2C)C(=O)CC1 the results were KCNH2 WT inh 3 and KCNH2 3.1 inh 12.
COc1cc(NC(=O)c2ccccc2-n2cnnn2)cc(OC)c1 was read as KCNH2 WT inh -1 and KCNH2 3.1 inh 36.
`COc1ccc(-n2cc(CNCCc3nc(C)cc(C)n3)c(-c3ccccc3Cl)n2)cc1` gave KinaseGlo FLuc -4%, KCNH2 WT inh -13 and KCNH2 3.1 inh -49.
Screening Nc1ccc[n+](CC(=O)c2ccccc2)c1 returned KCNH2 WT inh 0 and KCNH2 3.1 inh -1.
O=S1(=O)CCOCCCN1Cc1ccccc1F was read as KCNH2 WT inh -22 and KCNH2 3.1 inh 3.
For COc1ccc(NC(=O)NNC(=O)c2ccc(-c3ccccc3)cc2)cc1 the results were KCNH2 WT inh 1 and KCNH2 3.1 inh 17.
Screening CCCOc1ccc(CCc2n[nH]c(=S)n2-c2ccccc2)cc1 returned KinaseGlo FLuc 0%, KCNH2 WT inh -3 and KCNH2 3.1 inh -74*.
Screening COCC1CCN(Cc2cn(C)nc2-c2cccc(Cl)c2)C1 (configuration not stated) returned KinaseGlo FLuc -7%, KCNH2 WT inh 5 and KCNH2 3.1 inh 0.
COC(=O)c1nn(-c2ccc3c(c2)CCN3C(C)=O)cc1O was read as KinaseGlo FLuc 11µM*, KCNH2 WT inh -8 and KCNH2 3.1 inh 19.
`CC(C)C[C@H]1CN=C(Nc2ccccc2)N1CC1CCC1` gave KCNH2 WT inh 53 and KCNH2 3.1 inh -11.
Screening COC(=O)c1ccc(CN2CCC(n3nccc3NC(=O)C3CC3)CC2)cc1 returned KCNH2 WT inh 25 and KCNH2 3.1 inh 8.
